# Compound activity deposited in PubChem BioAssay by National Center for Advancing Translational Sciences (NCATS).
# TDP-43 yeast inh: rescues yeast growth from TDP-43 toxicity; TDP-43 expressing yeast growth rescue, BacTiter-Glo, 24 h; Potency, µM (series often up to 46.1 µM), without a hit: at the highest dose growth rescue (activation), most hits filed as activators; actives 1.8% (n = 410,000); also: % of control where 0% means no effect; nearly all actives have a fitted effect of over 50% in size
#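 In this qHTS, compounds that restore growth of yeast expressing TDP-43 appear as activators. Cells (OD600=0.02, galactose medium, raffinose-pregrown) are incubated with compound 24 hr at 30 deg C and growth is quantified by BacTiter-Glo.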
# Abeta rescue: A-beta toxicity reversal in yeast; yeast expressing A-beta42, growth rescue, OD600, 48 h; response scale: 0% DMSO, 100% iron-clioquinol control; actives 0.063% (n = 410,000); Potency, µM (highest dose often 46.1 µM), usual class: activators; also: nearly all actives have a fitted effect of over 55% in size
#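 Yeast A-beta toxicity model in growth medium with pinned compounds, 48 h at 30 C; growth read as absorbance at 600 nm. Normalized to FeCl3/clioquinol equimolar mix (positive) and DMSO (negative).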
# aSyn rescue: alpha-synuclein toxicity inhibition in yeast. actives 0.14% (n = 370,000). AID 652106. Yeast expressing alpha-synuclein, growth rescue, BacTiter-Glo, 24 h. Potency, µM (doses to about 46.1 µM), without a hit: at the highest dose growth rescue (activation), usual class: activators; also: % of control where 0% means no effect; nearly all actives have a fitted effect of over 65% in size
#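 Rescue of yeast growth: cells expressing toxic alpha-synuclein, induced in galactose at OD600 0.02, incubated with compound 24 h at 30 C. ATP luminescence quantified growth; inhibitors of toxicity appear as activators.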
# FUS yeast rescue: rescues growth of FUS-expressing yeast; Potency, µM (series often up to 76.6 µM), hits mostly activators; S. cerevisiae FUS-expressing, growth rescue, OD600, 24 h; actives 0.24% (n = 390,000);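 also: plate controls were DMSO vehicle for no effect and reference control for full effect; nearly all actives have a fitted effect of over 55% in size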
#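 S. cerevisiae expressing FUS from galactose induction served as the toxicity model. Growth after 24hr at 30C, read as absorbance at 600 nm, indicates suppression of toxicity; compounds dosed at several concentrations.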
# PTAP TSG101 blk: blocks PTAP/TSG101 interaction to inhibit HIV-1 budding; Q99816; Fluorescence polarization, FITC-PTAP peptide / Tsg101 binding; Potency, µM (highest dose often 115 µM), for the others: top-dose activity change, negative = inhibition, most hits filed as inhibitors; 340,000 tested, under 10 active; AID 493005; active = well fitted inhibition curve with a large enough effect in the main read-out, with a control signal flat, not every such curve was filed as active; inconclusive = small, poorly fitted or top-dose-only effect, or effect the other way, or a change in a side signal; inactive = no such curve, though single readings can be large or run the other way; also: % of control where 0% means no effect
# Target sequence (Q99816 whole entry, looked up): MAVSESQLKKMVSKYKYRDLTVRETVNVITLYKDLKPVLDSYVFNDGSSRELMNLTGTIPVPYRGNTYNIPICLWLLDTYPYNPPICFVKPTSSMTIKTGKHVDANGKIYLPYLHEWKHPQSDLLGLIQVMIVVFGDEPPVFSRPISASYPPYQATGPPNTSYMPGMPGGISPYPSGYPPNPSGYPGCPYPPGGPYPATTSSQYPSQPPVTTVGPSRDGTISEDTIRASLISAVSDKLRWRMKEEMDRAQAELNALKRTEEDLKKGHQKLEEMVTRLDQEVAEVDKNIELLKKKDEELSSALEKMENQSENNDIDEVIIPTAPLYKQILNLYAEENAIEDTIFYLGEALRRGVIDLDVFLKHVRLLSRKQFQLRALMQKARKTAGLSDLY
#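 Fluorescence anisotropy tracks displacement of a FITC-tagged PTAP peptide (50 nM) from the Tsg101 binding domain (10 uM), following a 20 min room-temperature incubation at pH 7.5.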
# Numbers without * were called inactive; i = inactive; ? = inconclusive; . = no result shown; [ ] = remark or other dose. An excerpt weighted towards active compounds, which were near 2.1% of everything screened. Unless noted, calls follow the shape of the dose curve; as a rule, active = well fitted curve in the direction sought with a large enough effect; inconclusive = small, poorly fitted or top-dose-only effect, or another doubt; inactive = no such curve, though single readings can be large; an effect the other way counts as inactive or inconclusive. Potency is read from the fitted curve at half-maximal effect.
SMILES,TDP-43 yeast inh,Abeta rescue,aSyn rescue,FUS yeast rescue,PTAP TSG101 blk
[Hg+][c]1ccccc1,.,.,-79%,.,.
COC(=O)C1=C(c2ccc3ccccc3c2)C[C@@H]2CC[C@H]1N2C(=O)N1CCCCC1,20µM*,i,0%,?,-2%
O=[N+]([O-])c1ccc(O)c([N+](=O)[O-])c1,-92%,i,3%,i,-3%
COC(=O)c1ccc(NC2=C(Cl)C(=O)OC2OC(=O)c2ccccc2)cc1 (stereo unspecified),22µM*,i,3%,i,0%
CCCc1cc(N2CCN(c3cccc(C)c3C)CC2)n2cnnc2n1,16µM*,i,.,i,.
COC(=O)C1CN(C#N)N(c2ccc(Cl)cc2)C12c1ccccc1-c1ccccc12 (stereo unspecified),16µM*,i,3%,i,-3%
C=Cc1cc(OC)c2c(c1)c(=O)oc1c2cc(OC)c2c(O)ccc(C3OC(C)C(O)C(C)(O)C3O)c21 (stereo unspecified),14µM*,i,0.63µM*,.,0%
C=C(C=O)C[C@@H]1C[C@H](O)C2OC3C[C@]4(C)OC5/C=C\CC6OC7C(CC=CCC6OC5CCCC4OC3CC2O1)OC1CC2OC3CC(=O)OC3C[C@@H](C)C[C@@]2(C)OC1C[C@@H]7C (stereo partly specified),22µM*,i,0%,i,5%
Cn1c(=O)oc2cc(NC(=O)CCl)ccc21,?,i,1%,i,-2%
O=C(O)CCC(=O)NCCC1=c2ccccc2=N/C1=C\c1c(O)n(Cc2ccc(F)cc2)c(=S)[nH]c1=O,-2%,i,-6%,20µM*,-4%
Cc1cccc(CN2C(=O)CN=C(c3ccccc3)c3cc(Cl)ccc32)c1,?,i,.,?,.
c1ccc(N2CCN(c3ncnc4c3nc3n4CCCC3)CC2)cc1,?,i,.,i,.
CC1(C(=O)O)CC12c1ccccc1-c1ccccc12 (stereo unspecified),3.2µM*,i,-20%,.,-1%
COc1ccc(C2CC(c3c(O)n(CCc4ccccc4)c(=O)[nH]c3=O)=NN2)cc1OC (stereo unspecified),-1%,i,-9%,22µM*,-3%
Cc1cc(=O)oc2c(C)c(OC3CCCCC3=O)ccc12 (stereo unspecified),?,i,6%,i,-3%
COc1cccc(NC(=O)N2CCc3nc(Nc4ccc(C(C)C)cc4)ncc3C2)c1,13µM*,?,30%,i,.
O=[N+]([O-])c1ccc(Cl)c([N+](=O)[O-])c1,11µM*,i,3%,i,-2%
COc1cc2c(c3oc4cccc(O)c4c(=O)c13)[C@@H]1C=CO[C@@H]1O2,.,.,.,i,.
Cc1ccc2n1Cc1cnnn1-c1ccccc1-2,10µM*,i,1%,i,.
O=C(N/N=C/c1c(O)n(Cc2ccc(F)cc2)c(=O)[nH]c1=O)c1ccccc1,27%,i,0%,i,-2%
Cn1c(=O)n(C)c2cc(CNCCc3ccccc3)ccc21,27%[9.22 µM],i,.,i,.
Cc1ccc(-c2nc(CN3C(=O)CN=C(c4ccccc4Cl)c4cc(Cl)ccc43)c(C)o2)cc1,0%[9.22 µM],i,.,?,.
CCCCC[C@H]1CCCCC[C@H](O)C[C@H](O)[C@@H](O)/C=C/C(=O)O1,21%,i,8%,i,.
Cc1oc(-c2ccccc2)nc1CN1C(=O)CN=C(c2ccccc2)c2ccccc21,?,i,-7%,i,-2%
Cc1ccccc1-n1nc(C)c2c1NC(=O)CSC2c1ccc(Cl)cc1 (stereo unspecified),18µM*,i,.,i,.
SMILES,TDP-43 yeast inh,Abeta rescue,aSyn rescue,FUS yeast rescue,PTAP TSG101 blk
O=C1CC[C@@]2(O)C3Cc4ccc(O)c5c4C2(CCN3CC2CC2)[C@H]1O5 (stereo partly specified),.,.,-2%,.,.
COC(=O)C1=C(c2ccc(OC(F)(F)F)cc2)C[C@@H]2CC[C@H]1N2C(=O)N1CCCCC1,35µM*,i,-22%,?,-7%
Cc1ccc(Cl)cc1N1CCN(c2ncnc3c2nc2n3CCCC2)CC1,14µM*,i,.,i,.
Cc1cccc(-c2nc(CN3C(=O)CN=C(c4ccccc4)c4ccccc43)c(C)o2)c1,35µM*,i,.,i,.
NC(Cc1ccc(C(F)(F)F)cc1)c1csc(Nc2nncc3ccccc23)n1 (stereo unspecified),?,i,-54%,?,.
COc1cc2c(ccc3c4cc(OC)c(OC)cc4c[n+](C)c23)cc1O,11µM*,i,7%,.,-1%
CCOC(=O)c1ccc(N2C(=O)CC(N3CCC(O)(c4ccc(Br)cc4)CC3)C2=O)cc1 (stereo unspecified),?,i,10%,i,-3%
CN(C)c1ccc(/C=C/C=C2/C(=O)NC(=O)N(c3ccccc3)C2=O)cc1,-56%,i,-44%,5.6µM*,11%
Cc1ccc2c(C)c3ccc4ccccc4c3c[n+]2c1,2.5µM*,i,?,.,-1%
O=c1[nH]c(=O)n(CCC2=CCCCC2)c(O)c1C=NCCCn1ccnc1,-14%,i,-5%,13µM*,-2%
Nc1ccc2c3c(cccc13)-c1ccccc1-2,11µM*,i,-13%,i,?
c1cc2c3c(cccc3c1)CC2,.,.,-9%,.,.
COc1cccc(-n2cnc3scc(-c4cccs4)c3c2=O)c1,18µM*,i,9%,i,-3%
O=C(Oc1ccc2ccccc2c1)c1ccco1,11µM*,i,-8%,i,-6%
O=C(Oc1ccc(Cl)cc1)N1CCOCC1,20µM*,i,5%,i,-1%
O=C(CN1CCN(S(=O)(=O)c2cc(Br)ccc2Br)CC1)NCc1ccccc1Cl,?,i,20%,.,-1%
CC(C)CCOP(=O)(c1ccc(N(C)C)cc1)C(O)c1ccc(Cl)cc1Cl (stereo unspecified),-20%,?,-37%,?,-3%
O=S(=O)(c1ccc(Cl)cc1)N1CCC(n2cnc3cc(C(F)(F)F)ccc32)CC1,32µM*,i,?,.,-4%
Cc1ccc(NC(=O)N(Cc2ccc3c(c2)OCO3)C2CCN(Cc3ccccc3)CC2)cc1Cl,-31%,i,.,i,.
CC(C)CCP(=O)(O)O,.,.,.,i,.
COC(=O)C1=C(c2ccc(-c3ccccc3)c(F)c2)C[C@@H]2CC[C@H]1N2C(=O)N1CCCC1,25µM*,i,-23%,?,.
COc1ccc2c(c[n+](C)c3c4cc5c(cc4ccc23)OCO5)c1OC,.,.,-10%,.,.
